Screening results (PubChem)
Hits are enriched below; roughly 7.9% of the tested compounds scored in any of these assays.
HT1080NT lethal – kills 2HG-producing HT-1080-NT fibrosarcoma cells; HT-1080-NT fibrosarcoma viability, CellTiter-Glo ATP luminescence, 48 h; Potency, µM (top dose mostly 46.1 µM), for inactives: at the highest dose activity, negative = less viability, actives largely listed as cytotoxic; actives 1.6% (n = 360,000);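 further: NT is the 2HG producing partner of a matched IDH1 knockdown line; 0% = DMSO-treated cells and -100% = media-only wells without cells; nearly all actives have a fitted effect of over 55% in size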
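750 cells/well, RPMI + 5% FBS; 2 h settle, compound pin-transfer, 48 h at 37 degrees C. CellTiter-Glo 10 min RT, luminescence. Normalized to DMSO and media-only wells.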
SW480 rerep – inducers of DNA re-replication in SW480 colon cancer cells; SW480 DNA re-replication, Hoechst DNA content imaging, 48 h; Potency, µM (series often up to 46.1 µM), for the others: top-dose re-replication activation, hits mostly activators; actives 1.8% (n = 340,000); AID 624297; further: % of control where 0% means no effect; nearly all actives have a fitted effect of over 55% in size
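Quantitative HTS format with DMSO vehicle controls; 48 hr drug incubation at 37 C, then 40 min Hoechst staining and scanning imager measurement at 405 nm excitation.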
KB-3-1 cytotox – KB-3-1 parental cell cytotoxicity | KB-3-1 viability, CellTiter-Glo ATP luminescence, 72 h | Potency, µM (doses to about 46.1 µM), most hits filed as cytotoxic | actives 1.4% (n = 400,000) | AID 1347075; further: on the % scale 0 is the no-effect control and ±100 the full control effect; nearly all actives have a fitted effect of over 60% in size
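Parental KB-3-1 adenocarcinoma cells in phenol-red-free DMEM with 10% FBS were pin-treated with compounds at several concentrations, incubated 72 h at 37 °C, and viability read by CellTiter-Glo luminescence; concentration-effect curves were fitted after normalization.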
MCF10A rerep – induces DNA re-replication in MCF 10a normal breast cells. Potency, µM (doses to about 46.1 µM), for inactives: at the top dose activity, positive = re-replication, most hits filed as activators. MCF 10A DNA re-replication, Hoechst nuclear intensity, 48 h. actives 2.9% (n = 350,000); further: % of control where 0% means no effect; nearly all actives have a fitted effect of over 50% in size
KB-V1 cytotox – kills drug-selected multidrug resistant KB-V1 cells; KB-V1 MDR cells viability, CellTiter-Glo, 72 h; Potency, µM (doses to about 46.1 µM), actives largely listed as cytotoxic; actives 3.4% (n = 400,000); AID 1347076; further: on the % scale 0 is the no-effect control and ±100 the full control effect; nearly all actives have a fitted effect of over 60% in size
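Compound-treated KB-V1 multidrug-resistant cells, 72 h, 37 degrees C; viability by CellTiter-Glo. Fitted qHTS curves give the values.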
HT1080 IDH1KD tx – HT-1080 IDH1 knockdown cell toxicity (counter line) | HT-1080 IDH1 knockdown viability, ATP luminescence, 48 h | actives 2% (n = 360,000) | Potency, µM (highest dose often 46.1 µM), for inactives: top-dose activity, negative = toxicity, hits mostly cytotoxic;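 further: 0% = DMSO wells and -100% = cell-free medium wells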
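Assay cells: HT-1080 with IDH1 knockdown, 750 per well, RPMI/5% FBS. Exposure: 48 h at 37 °C following 2 h pre-incubation. Read: CellTiter-Glo luminescence; fitted concentration-response, curve class assigned.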
Numbers without * were called inactive; i = inactive; ? = inconclusive; nt = no result shown; [ ] = dose if it differs, or a comment. The call rests on the fitted dose curve; in most records, active means well fitted curve in the direction sought with a large enough effect; inconclusive means small, poorly fitted or top-dose-only effect, or another doubt; inactive means no such curve, though single readings can be large; an effect the other way counts as inactive or inconclusive. Potency means the concentration at half of the fitted maximal effect.

SMILES	HT1080NT lethal	SW480 rerep	KB-3-1 cytotox	MCF10A rerep	KB-V1 cytotox	HT1080 IDH1KD tx
O=C(C1CCN(CCCc2ccccc2)CC1)N1CCCCC1	-5.0%	-2.1%	i	11.7%	i	-9.8%
O=C(CNC(=S)N(Cc1ccccc1)Cc1cccnc1)N1CCOCC1	10.5%	0.0%	i	-2.7%	i	12.7%
Cc1ccc(CNC(=O)c2ccccc2NS(=O)(=O)c2ccc(Cl)nc2)cc1	nt	-3.3%	i	29.1%	i	nt
O=C(NCc1ccc(F)cc1)C(=O)Nc1nc(C23CC4CC(CC(C4)C2)C3)cs1	?	?	?	18.4µM*	9.2µM*	?
COc1ccc(-c2c(C)nn3c(N4CCOCC4)cc(C)nc23)cc1OC	-15.4%	-6.8%	i	14.4%	i	3.4%
Nc1c(C(=O)NCCN2CCOCC2)c2nc3ccccc3nc2n1-c1cccc(F)c1	-22.6%	16.4µM*	?	18.4µM*	i	-22.9%
CCOc1ccc(N2C(=O)CC(SC(=NC)Nc3ccc4c(c3)OCO4)C2=O)cc1 (stereo not given)	-11.1%	-0.8%	i	-0.9%	i	-25.1%
Cc1ccc(CNc2nc(C)nc3sc4c(c23)CCC4)cc1	2.9%	6.2%	i	18.4%	8.2µM*	0.1%
COc1cccc(-c2ccc3ncnc(NCc4cc(C)cs4)c3c2)c1	nt	-2.9%	?	37.6%	i	nt
COc1cc(C(=O)N(C)CCOc2ccccc2)ccc1OCC(=O)Nc1cccc(C(F)(F)F)c1	?	14.3%	i	?	?	-26.2%
CC1=CC(C)(C)N2C(=O)C3(SCC(=O)N3c3ccc(F)cc3)c3cc(C)cc1c32 (stereo not given)	-16.1%	13.0%	?	8.1%	16.4µM*	-4.4%
COc1cccc(-c2ccc3ncnc(NCc4ccc5c(c4)OCO5)c3c2)c1	nt	-30.6%[9.22 µM]	i	16.4µM*	i	nt
CCOc1ccc(NC(=S)Nc2cc(OC)c(Cl)cc2OC)cc1	10.0%	-26.9%	i	-57.5%	16.4µM*	6.1%
N#Cc1c(Cl)cccc1N1CCCC1	-1.0%	2.9%	i	-0.6%	i	6.4%
COc1ccc(N(CC(=O)NC2CCCC2)C(=O)Cn2nnc(-c3ccc(C)cc3)n2)cc1	-2.4%	-4.0%	i	1.4%	16.4µM*	-18.7%
O=C(N/N=C/C=C\c1ccccc1[N+](=O)[O-])c1cc(-c2ccc3ccccc3c2)n[nH]1	13µM*	8.2µM*	i	10.3µM*	i	14.6µM*
CCOC(=O)c1cc2c(=O)n3ccccc3nc2n(CC2CCCO2)c1=NC(C)=O (stereo not given)	-7.3%	?	i	?	?	-4.1%
N#C/C(=C\c1ccc(O)cc1)C(=O)NCc1cccc(Cl)c1	-2.9%	-9.8%	i	4.8%	i	-3.4%
CCOC(=O)C1=C(C)C(c2cccc(Oc3ccccc3)c2)NC(=S)N1 (stereo not given)	?	6.3%	i	?	?	?
CC1CCCN(S(=O)(=O)c2ccc(C(=O)Nc3nnc(-c4ccco4)o3)cc2)C1 (stereo not given)	-7.6%	?	?	20.1%	7.31µM*	16.8%
NC(=S)Nc1cccc2cc3ccccc3cc12	0.9%	11.6µM*	i	?	i	2.3%
CCNc1nc(N)nc(Oc2ccc(OCCOc3ccccc3)nn2)n1	-8.2%	-15.9%	i	21.7%	?	-2.2%
CCC(=O)N1CCN(c2ccc(Cl)cc2NC(=O)c2ccc([N+](=O)[O-])o2)CC1	?	9.2µM*	i	?	i	?
Cc1occc1C(=O)N/N=C/C=C/c1ccc(N(C)C)cc1	?	0.0116µM*	i	?	i	?
CCN1C(=S)N[C@@H](CCc2ccccc2)C(C(=O)OC)=C1C	15.7%	-2.2%	i	-0.8%	i	5.7%
SMILES	HT1080NT lethal	SW480 rerep	KB-3-1 cytotox	MCF10A rerep	KB-V1 cytotox	HT1080 IDH1KD tx
CCOc1ccc(NS(=O)(=O)c2cc(Br)cc3c2N(C(=O)C2CC2)CC3)cc1	nt	nt	i	nt	i	nt
Cc1[nH]c(=O)c(C#N)cc1-c1csc(-c2ccccc2)n1	-3.2%	12.4%	?	?	i	-0.8%
CN(C)c1cc[n+](CC(=O)c2ccc(-c3ccccc3)cc2)cc1	8.2µM*	4.0%	?	9.6%	i	16.4µM*
COc1ccc(NC(=O)CCC(=O)c2cccs2)cc1S(=O)(=O)Nc1ccc(Cl)cc1	-5.0%	-9.5%	?	-1.6%	7.31µM*	0.82µM*
Cc1ccc2nc3c(cc(C(=O)NCC4CCCO4)c(=N)n3CC3CCCO3)c(=O)n2c1 (stereo not given)	1.2%	?	i	2.91µM*	i	-11.7%
Nc1cccc2cccnc12	nt	nt	i	nt	i	nt
CCOc1cc2nc(-c3ccc(OC)c(OC)c3)nc(N3CCOCC3)c2cc1OC	?	23.1µM*	?	?	?	?
CCN(CC)S(=O)(=O)c1ccc(C)c(NC(=S)N2CCN(Cc3ccc4c(c3)OCO4)CC2)c1	?	-5.2%	23.1µM*	?	?	20.6µM*
C=CCNC(=S)N/N=C/c1ccc(N(CC)Cc2ccccc2)cc1	-15.0%	18.4µM*	?	?	13µM*	?
O=C(COC(=O)Cn1cnc2ccccc21)Nc1ccc2c(c1)C(=O)c1ccccc1C2=O	-20.5%	6.51µM*	i	?	i	-10.7%
Nc1ccc(N(c2ccccc2)c2ccc(N)cc2)cc1	16.4µM*	?	?	14.3%	?	20.6µM*
CCN(c1nc(C)cc(OC)n1)S(=O)(=O)c1ccccc1	0.1%	-0.7%	i	-0.6%	i	2.3%
CCCCn1c(=O)[nH]c(=O)c2c1nc(-c1ccc(OCCC)c(OCC)c1)n2CCOC	-6.3%	6.4%	i	23.1µM*	i	-16.8%
N#CCCn1cc(C(=O)Nc2ccc(C(=O)O)cc2)c(-c2ccc([N+](=O)[O-])cc2)n1	-2.7%	-10.8%	i	0.7%	i	13.6%
CCN(CC)S(=O)(=O)c1cccc(-c2nnc(SC(C)C(=O)NCCC3=CCCCC3)o2)c1 (stereo not given)	-0.9%	-1.5%	?	5.9%	10.3µM*	-9.8%
COc1cccc(OC)c1/C(O)=C(\C#N)c1nc2ccccc2[nH]1	17.8µM*	-14.0%	i	1.3%	i	-25.5%
O=C1/C(=C/c2ccco2)SC(=S)N1CC1CCCO1 (stereo not given)	-1.3%	?	i	-8.1%	i	14.0%
CCOC(=O)c1c(C)n(C)c2ccc(O)c(CN3CCN(C)CC3)c12	5.4%	-0.2%	i	6.7%	i	0.1%
COc1ccc(NS(=O)(=O)c2cc(C(=O)N3CCN(C/C=C/c4ccccc4)CC3)ccc2C)cc1	-7.5%	-0.9%	18.4µM*	11.1%	5.8µM*	-12.2%
